Six compounds from PubChem BioAssay (NCATS) can be followed below.

Where “and” joins values, the source holds several entries; their conditions need not be identical. Identical values can stand only once. Records with an inconclusive call do not appear. Calls of active or inactive are those of the source. Unless noted, calls come from the whole dose curve; as a rule, active = well fitted curve in the direction sought with a large enough effect; inconclusive = small, poorly fitted or top-dose-only effect, or another doubt; inactive = no such curve, though single readings can be large; an effect the other way counts as inactive or inconclusive.

A short description of assay [1]: Cell Viability - HepG2 (AID 433; calls by dose curve;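 note: potency is the fitted concentration of half-maximal effect; cells exposed to compound for 40 hours; potency for ATP loss meaning cytotoxicity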). The following applies: qHTS. Put shortly:
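Read-out is luciferase-based quantitation of cellular ATP as a measure of viable HepG2 cells after 40 h treatment at 37 °C. Signal decrease is scaled between DMSO-only and 100 uM tamoxifen controls, with AC50 fitted by the Hill equation.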
In general terms: qHTS replaces the single test concentration by a dilution series.

Assay [2] can be described thus: Cell Viability - Mesenchymal (AID 546).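 Note: cells exposed to compound for 40 hours before reading.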 The following applies: mesenchymal cells viability, qHTS; activity change, negative = cytotoxicity: at 91.7 µM (top of the series). The method, boiled down: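 In this qHTS cytotoxicity format, glomerulus-derived human mesenchymal kidney cells received compound for 40 hr, then luciferase-based ATP quantitation. Concentration-response data were fitted with the Hill equation.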

Assay [3] is described as follows: Cellular Toxicity (caspase-3) Jurkat (AID 655).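 Note: cells exposed to compound for 16 h at 37 °C before reading.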 The following applies: Jurkat caspase-3 activation, luminescence; caspase-3 activation: at 92.2 µM (top of the series), DMSO = 0%, tamoxifen = 100%. The method, boiled down:
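5000 Jurkat cells/well; compound 16 hr, 37 °C; Caspase-Glo 3/7 added, 20 min RT; luminescence read. Norm: DMSO = 0%, tamoxifen 100 uM = 100%. AC50, Hill model.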

Assay [4] in a line: Cell Viability - LYMP1-002 - Assay at 16 hr (AID 948).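 Note: 0% = DMSO alone and full effect = 92 µM tetraoctylammonium bromide.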 The following applies: LYMP1-002 lymphoblastoid cell viability; series mostly up to 92.2 µM. Put shortly: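 Seed 2500 LYMP1-002 cells per well in complete medium and hold 5 hr at 37 C. Add compound across a concentration series and incubate 16 hr at 37 C. Add CellTiter-Glo, wait 30 min at room temperature, read luminescence.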

Assay [5] is described as follows: Cell Viability - LYMP2-003 (AID 965).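 Note: cells exposed to compounds for 24 h before reading; 0% = DMSO only and full effect = 92 µM tetraoctylammonium bromide; nearly all actives have a fitted effect of over 50% in size.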 The settings on record: LYMP2-003 lymphoblastoid cell viability; series mostly up to 92.2 µM. The method, boiled down: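 Seed 2500 lymphoblastoid cells/well; incubate 5 hr, 37 C; add compounds; incubate 24 hr, 37 C; add CellTiter-Glo, 30 min RT; read luminescence. AC50 from Hill fit.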
A short description of assay [6]: Cell Viability - LYMP2-011 (AID 969).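 Note: 0% = DMSO only and full inhibition = 92 µM tetraoctylammonium bromide; nearly all actives have a fitted effect of over 60% in size.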 The settings on record: LYMP2-011 lymphoblastoid cells viability; series mostly up to 92.2 µM. The method, boiled down:
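Cytotoxicity qHTS with ATP content as read-out: lymphoblastoid cells (2500/well) exposed to compound for 24 h at 37 C, then luciferase luminescence measured. Concentration-response data fitted with the standard Hill equation to give AC50.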

Assay [7] is described as follows: Cell Viability - LYMP2-013 (AID 970).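 Note: 0% = DMSO only and full inhibition = tetraoctylammonium bromide control; nearly all actives have a fitted effect of over 55% in size.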 The settings on record: LYMP2-013 lymphoblastoid cells viability; series mostly up to 92.2 µM. Put shortly:
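qHTS cytotoxicity: ATP-dependent luminescence (CellTiter-Glo, 30 min room temperature) read after 24 h compound exposure at 37 C of 2500 LYMP2-013 lymphoblastoid cells per well. Concentration-response fitted with Hill equation to give AC50.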

Assay [8] in a line: Cell Viability - LYMP2-021 (AID 974). Note: % is set by controls: 0 for no effect and ±100 for the full control effect; nearly all actives have a fitted effect of over 55% in size. The settings on record: LYMP2-021 lymphoblastoid cells viability; series mostly up to 92.2 µM. The method, boiled down:
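AC50 values come from Hill-equation fits to CellTiter-Glo luminescence (ATP content), read after 24 hour compound exposure at 37 C of 2500 LYMP2-021 lymphoblastoid cells/well; tetraoctylammonium bromide as positive control.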

A short description of assay [9]: Cell Viability - LYMP2-002 (AID 977).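 Note: plate controls were DMSO only for no effect and 92 µM tetraoctylammonium bromide for full effect.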 The following applies: LYMP2-002 lymphoblastoid cell viability, qHTS; series mostly up to 92.2 µM. Put shortly:
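In this qHTS viability screen, 2500 human lymphoblastoid cells per well receive compound for 24 hr at 37 C, and luciferase-based ATP luminescence gives the viability signal. Tetraoctylammonium bromide serves as positive control.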

Assay [10] can be described thus: Cell Viability - LYMP2-008 (AID 980). Note: % is set by controls: 0 for no effect and ±100 for the full control effect; nearly all actives have a fitted effect of over 60% in size. The settings on record: LYMP2-008 lymphoblastoid cell viability, qHTS; series mostly up to 92.2 µM. The method, boiled down:
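Cytotoxicity determined from ATP-dependent luciferase luminescence (CellTiter-Glo) following 24 h compound exposure of human lymphoblastoid LYMP2-008 cells at 37 C. Concentration-response data fitted to the Hill equation to give AC50.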

Assay [11] is described as follows: Cell Viability - LYMP2-012 (AID 982).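 Note: cellular ATP by luciferase luminescence where a drop means cytotoxicity; cells exposed to compound for one day before reading; 0% = DMSO only and full loss = 92 µM tetraoctylammonium bromide; nearly all actives have a fitted effect of over 55% in size.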 The settings on record: LYMP2-012 lymphoblastoid cell viability qHTS; series mostly up to 92.2 µM.
Assay [12] is described as follows: Cell Viability - LYMP2-014 (AID 983).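 Note: plate controls were DMSO only for no effect and 92 µM tetraoctylammonium bromide for full effect; nearly all actives have a fitted effect of over 50% in size.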 The following applies: LYMP2-014 lymphoblastoid cells, viability qHTS; series mostly up to 92.2 µM. The method, boiled down: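 Intracellular ATP loss, read by luciferase luminescence, measures acute cytotoxicity after 24 h compound exposure of lymphoblastoid LYMP2-014 cells (2500/well, 37 C). Concentration-response data fitted to the Hill equation for AC50.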

Assay [13] is described as follows: Cell Viability - LYMP2-016 (AID 984). Note: % is set by controls: 0 for no effect and ±100 for the full control effect; nearly all actives have a fitted effect of over 55% in size. The settings on record: LYMP2-016 lymphoblastoid cell viability, qHTS; series mostly up to 92.2 µM. Put shortly:
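Cells were seeded at 2500 per well and rested 5 hr before a 24 hr compound exposure at 37 C. Viability was then gauged as cellular ATP by luciferase luminescence, with AC50 values fitted to the Hill equation.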

Assay [14] is described as follows: Cell Viability - LYMP2-020 (AID 986). The settings on record: series mostly up to 92.2 µM. The method, boiled down:
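Cytotoxicity in qHTS format: luminescent ATP readout from CellTiter-Glo after 24 h compound exposure at 37 C in complete medium. LYMP2-020 lymphoblastoid cells were seeded at 2500/well; concentration-response data fitted to the Hill equation for AC50.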

A short description of assay [15]: Cell Viability - LYMP2-024 (AID 988).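 Note: plate controls were DMSO only for no effect and 92 µM tetraoctylammonium bromide for full effect; nearly all actives have a fitted effect of over 60% in size.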 The settings on record: LYMP2-024 lymphoblastoid cell viability; series mostly up to 92.2 µM. The method, boiled down: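 Cytotoxicity was taken as a decrease in ATP (CellTiter-Glo luminescence) after 24 hr compound exposure at 37 C of LYMP2-024 lymphoblastoid cells, 2500 cells/well. Concentration-response data were fitted to the Hill equation to give AC50.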

Assay [16] in a line: Cell Viability - LYMP2-026 (AID 989). Note: % is set by controls: 0 for no effect and ±100 for the full control effect; nearly all actives have a fitted effect of over 50% in size. The settings on record: LYMP2-026 lymphoblastoid cell viability, qHTS; series mostly up to 92.2 µM. Put shortly: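 Cytotoxicity read as ATP-dependent luminescence (CellTiter-Glo, 30 min room temperature) after 24 h compound treatment at 37 C. LYMP2-026 lymphoblastoid line seeded at 2500 cells/well; AC50 derived by standard Hill equation.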

Assay [17] in a line: Cell Viability - LYMP1-002 - Assay at 40 hr (AID 994).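 Note: 0% = DMSO only and full inhibition = 92 µM tetraoctylammonium bromide; nearly all actives have a fitted effect of over 60% in size.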 The settings on record: LYMP1-002 lymphoblastoid cell viability; series mostly up to 92.2 µM. Put shortly: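 Cytotoxicity was read as loss of cellular ATP (CellTiter-Glo luminescence) after 40 hr compound exposure at 37 C of 2500 LYMP1-002 lymphoblastoid cells per well. Concentration-response data were fitted with the standard Hill equation to give AC50.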

Assay [18] in a line: qHTS assay for small molecule antagonists of retinoid X receptor alpha signaling (AID 588546; active = well fitted inhibition curve with a large enough effect in the signal ratio, with a control signal flat, not every such curve was filed as active; the % refers to the signal ratio;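 note: cells stimulated with 9-cis-retinoic acid as agonist; % is set by controls: 0 for no effect and ±100 for the full control effect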). The settings on record: HEK293T RXRa-UAS-bla, beta-lactamase ratio, antagonist mode; measured here: W530 green channel, cytotoxicity proxy. The method, boiled down: (§1)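 Beta-lactamase reporter inhibition, read as CCF4 fluorescence ratio (ex 405, em 460/530 nm) after 2 h at RT. HEK293T UAS-bla cells, 2500/well, were stimulated with 9-cis-RA at 500 or 100 nM final alongside test compound for 18 h at 37 C.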

The target in assay [19] is Retinoic acid receptor RXR-alpha (Homo sapiens) (UniProt P19793). Described as above. The settings on record: HEK293T RXRa-UAS-bla, beta-lactamase ratio, antagonist mode. Put shortly: as §1
Chain of Retinoic acid receptor RXR-alpha (Homo sapiens) (P19793 whole entry, looked up): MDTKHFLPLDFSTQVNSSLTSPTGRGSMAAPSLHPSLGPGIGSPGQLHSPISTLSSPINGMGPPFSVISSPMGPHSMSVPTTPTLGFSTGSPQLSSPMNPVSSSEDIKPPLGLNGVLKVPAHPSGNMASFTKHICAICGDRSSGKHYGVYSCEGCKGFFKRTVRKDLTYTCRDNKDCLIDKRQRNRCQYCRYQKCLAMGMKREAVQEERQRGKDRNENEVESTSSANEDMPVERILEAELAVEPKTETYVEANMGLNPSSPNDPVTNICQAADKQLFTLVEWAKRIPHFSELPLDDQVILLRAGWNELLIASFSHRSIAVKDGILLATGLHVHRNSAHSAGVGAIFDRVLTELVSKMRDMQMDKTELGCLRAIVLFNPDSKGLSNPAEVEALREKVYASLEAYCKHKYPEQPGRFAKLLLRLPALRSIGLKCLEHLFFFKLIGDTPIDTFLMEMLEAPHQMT
A short description of assay [20]: qHTS assay for environmental chemicals that activate the Aryl hydrocarbon Receptor (AhR) signaling pathway (AID 651777). Note: % of control where 0% means no effect; nearly all actives have a fitted effect of over 15% in size. The settings on record: 1A2-DRE human hepatoma cells, luciferase, 24 h; activation: stronger effect = higher value. The method, boiled down: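 Measured luciferase activity, read 30 min after One-Glo addition at room temperature, from human hepatoma cells bearing a dioxin response element–CYP1A2 promoter reporter and exposed to compound for 24 hr at 37 C.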

With `CCCCCCN`, in assay [1], the Potency is > 92 µM (inactive). For the same compound, the Potency entry in [2], in [3], in assay [4], in assay [5], in assay [6] and in [7] was “inactive” each time. Also, the Potency result in assay [8], in assay [9], in [10], in assay [11], in assay [12] and in assay [13] was “inactive” each time. For the same compound, the Potency result in [14], in assay [15], in assay [16] and in assay [17] was “inactive” each time. Further, the results for the max response in assay [18] and in [19] were -7.66% and 2.42% (inactive), respectively. Further, the activation in assay [20] is -0.159% (inactive).

With `OC1CCCCC1`, the Potency in assay [1] is > 92 µM (inactive). In addition, the Potency entry in [2], in assay [3], in [4], in [5], in assay [6] and in assay [7] was “inactive” in each case. The Potency entry in assay [8], in assay [9], in assay [10], in [11], in [12] and in assay [13] was “inactive” each time. Besides, the Potency result in assay [14], in assay [15], in assay [16] and in assay [17] was “inactive” each time. Besides, the max response is 10.1% in assay [18] and -3.43% (inactive) in assay [19]. The activation in assay [20] is -0.284% (inactive).

Regarding `CC(=O)OCc1ccc2c(c1)OCO2`, in assay [1], the Potency is > 92 µM (inactive). Also, the Potency entry in assay [2], in assay [3], in assay [4], in assay [5], in assay [6] and in [7] was “inactive” in each case. For the same compound, the Potency entry in assay [8], in [9], in [10], in assay [11], in [12] and in assay [13] was “inactive” throughout. Also, the Potency entry in [14], in assay [15], in assay [16] and in assay [17] was “inactive” throughout. Also, the results for the max response in [18] and in assay [19] were 8.84% and 24.9% (inactive), respectively. The activation in assay [20] was 1.36% (inactive).

On to `CCN(CC)c1ccc2c(C)cc(=O)oc2c1`, for which, in assay [1], the Potency was > 92 µM (inactive). For the same compound, the Potency result in assay [2], in assay [3], in [4], in [5], in assay [6] and in assay [7] was “inactive” throughout. For the same compound, the Potency result in assay [8], in assay [9], in assay [10], in [11], in [12] and in [13] was “inactive” throughout. For the same compound, the Potency entry in assay [14], in assay [15], in assay [16] and in assay [17] was “inactive” in each case. Besides, the activation in assay [20] is 6.67% (inactive).

As for `CC(=O)OC1CC(C)OC(C)O1` (stereo not drawn), the Potency in assay [1] was > 92 µM (inactive). Moreover, the Potency entry in [2], in [3], in assay [4], in assay [5], in assay [6] and in assay [7] was “inactive” throughout. For the same compound, the Potency entry in [8], in [9], in assay [10], in assay [11], in assay [12] and in assay [13] was “inactive” in each case. Further, the Potency entry in [14], in assay [15], in assay [16] and in assay [17] was “inactive” each time. Further, the max response in [18] is 1.48% and -10.6%; in assay [19], 6% (inactive) and 5.73% (inactive). For the same compound, the activation in [20] is -3.53% (inactive) and 1.99% (inactive).

Consider `O=c1[nH]ncc2ccccc12`, for which the Potency in assay [1] was > 92 µM (inactive). Besides, the Potency result in [2], in [3], in assay [4], in assay [5], in [6] and in assay [7] was “inactive” throughout. Besides, the Potency entry in assay [8], in [9], in [10], in assay [11], in assay [12] and in [13] was “inactive” throughout. The Potency entry in assay [14], in [15], in [16] and in assay [17] was “inactive” each time. Further, the max response was -5.72% in [18] and 13% (inactive) in assay [19]. Besides, the activation in assay [20] is 0.167% (inactive).
